CF NFkB inh = inhibitors of PAF-induced NF-kB signaling, primary screen, cell-based, GFP fluorescence, uHTS; 360,000 compounds, 0.86% hits; KKLEB NF-kB-GFP reporter, GFP fluorescence overnight; inhibition, % at 5 µM;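 active = at least 50% inhibition at 5 µM, scaled per plate between neutral and stimulator controls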;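 note: PAF is a Pseudomonas aeruginosa culture filtrate used as stimulus; plate controls were PAF-stimulated DMSO wells for no effect and unstimulated DMSO wells for full effect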
KKLEB cytotox = cytotoxicity in KKLEB CF airway cells, primary screen, cytotoxicity control for CF NF-kB inhibitor project, cell-based, uHTS, fluorescence assay plates; AID 602141, 2011; 360,000 compounds, 0.36% hits; activity change (cytotoxicity), % at 5 µM; KKLEB CF airway cells viability, ATPlite luminescence, overnight; stronger effect = lower value; cells stimulated with P. aeruginosa culture filtrate;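 active = corrected activity change at or below -50% at 5 µM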
Peg3 prom inh = Peg3 promoter-driven luciferase inhibitors, primary screen, cell-based, HeLa, luciferase luminescence; 360,000 compounds, 1.7% hits; inhibition, % at 20 µM; HeLa PEG-Prom luciferase reporter, overnight; AID 588405, 2011;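 active = inhibition of at least 50% at 20 µM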
Shn3 3UTR inh = reduction of Shn3 3'UTR firefly luciferase signal, primary screen, Schnurri-3 inhibitor project, cell-based, Clone20 osteoblasts, set 2. Clone20 osteoblast Shn3 3'UTR firefly luciferase, 24 h. inhibition, % at 12.5 µM. 360,000 compounds, 0.52% hits. AID 588674, 2011;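 active = mean inhibition of at least 75% with every replicate also reaching 75%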;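 note: 0% = median of neutral control wells and 100% = pilot-screen positive control compound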
MITF TRPM1 inh = inhibitors of MITF-dependent TRPM1 promoter reporter, primary screen, cell-based, SK-MEL-5, single point, luciferase. AID 488899, 2010. SK-MEL-5 TRPM1 promoter luciferase, 24 h. 330,000 compounds, 0.83% hits. inhibition, % at 12.5 µM;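 active = mean inhibition across replicates of 60% or more, whatever share of single replicates reaches that level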
HIF-2a block = HIF-2a reporter inhibitors, primary screen, luminescence, 786-0 RCC cells; inhibition, % at 18.8 µM; AID 624352, 2012; 360,000 compounds, 0.72% hits; 786-0 RCC cells HIF-2a reporter, luciferase luminescence, overnight;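 active = inhibition of the luminescence signal of 40% or more relative to plate controls, in a single-dose primary screen at 18.75 µM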
Mdm2 MdmX conf = retested Mdm2-MdmX interaction blockers, confirmation, cell-based, luminescence, single concentration, set 2 | shares compounds with HIF-2a block | SaOS-2 split-luciferase Mdm2/MdmX complementation | inhibition, % at 8 µM | 740 compounds, 99% hits;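 active = mean inhibition of the luminescence signal across two replicates at or above 26 percent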
Target sequence (O15151 whole entry, looked up): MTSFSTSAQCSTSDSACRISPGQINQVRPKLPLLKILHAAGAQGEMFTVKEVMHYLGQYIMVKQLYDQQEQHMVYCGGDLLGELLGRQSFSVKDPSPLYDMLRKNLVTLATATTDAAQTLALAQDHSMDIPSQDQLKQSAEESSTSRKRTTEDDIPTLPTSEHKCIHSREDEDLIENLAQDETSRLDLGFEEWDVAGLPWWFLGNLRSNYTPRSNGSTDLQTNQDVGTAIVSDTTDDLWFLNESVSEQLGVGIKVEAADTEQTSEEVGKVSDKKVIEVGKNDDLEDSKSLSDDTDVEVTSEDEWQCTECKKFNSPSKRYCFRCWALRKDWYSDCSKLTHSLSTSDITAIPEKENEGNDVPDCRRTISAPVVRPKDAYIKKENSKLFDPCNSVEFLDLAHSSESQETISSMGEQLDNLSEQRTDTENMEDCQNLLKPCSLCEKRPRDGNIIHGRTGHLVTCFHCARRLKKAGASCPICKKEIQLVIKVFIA
Target sequence (Q00987 whole entry, looked up): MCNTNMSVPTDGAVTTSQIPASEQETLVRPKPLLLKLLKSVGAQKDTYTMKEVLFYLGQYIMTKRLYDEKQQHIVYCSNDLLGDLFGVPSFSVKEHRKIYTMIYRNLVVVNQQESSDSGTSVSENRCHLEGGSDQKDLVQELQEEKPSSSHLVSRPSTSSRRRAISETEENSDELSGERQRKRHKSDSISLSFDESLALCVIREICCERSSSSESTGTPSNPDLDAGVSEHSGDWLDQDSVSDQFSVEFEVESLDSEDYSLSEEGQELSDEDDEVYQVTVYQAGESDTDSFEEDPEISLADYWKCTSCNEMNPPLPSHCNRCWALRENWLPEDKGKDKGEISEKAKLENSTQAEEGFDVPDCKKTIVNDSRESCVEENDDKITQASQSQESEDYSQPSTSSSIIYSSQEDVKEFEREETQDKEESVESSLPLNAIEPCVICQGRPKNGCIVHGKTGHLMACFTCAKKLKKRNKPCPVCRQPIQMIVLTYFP
HIF-2a conf = HIF-2a reporter inhibitor retest, confirmation, luminescence, 786-0 RCC cells. shares compounds with HIF-2a block. HIF-2a luciferase reporter luminescence, overnight. inhibition, % at 18.8 µM. 1,800 compounds, 56% hits. AID 651580, 2012;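 active = mean inhibition across four replicates of at least 40 percent at the single tested concentration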
HIF-1a counter = HIF-1a luciferase reporter signal reduction – MiaPaCa-2 cells, single concentration, counter-screen for HIF-2a inhibitor project, confirmation; shares compounds with HIF-2a block; MiaPaCa-2 HIF-1a luciferase reporter, desferoxamine, overnight; inhibition, % at 18.8 µM; 1,800 compounds, 72% hits;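 active = mean inhibition of the reporter signal across four replicates at the single tested dose of 50% or more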
Active calls of the source: *; ? = inconclusive; · = no result shown. Only some compounds are listed: those with a hit (about 2.8% of all), similar ones and a draw of the others.

SMILES | CF NFkB inh | KKLEB cytotox | Peg3 prom inh | Shn3 3UTR inh | MITF TRPM1 inh | HIF-2a block | HIF-2a conf | HIF-1a counter | others
Cc1ccc(-n2nc3ccc(N)cc3n2)c(C)c1 | -37 | 5 | -174 | 14 | 6 | 56* | 76* | 17
CN(CC(=O)Nc1cccc(F)c1)CC(=O)Nc1cc(S(=O)(=O)N2CCOCC2)ccc1Cl | -12 | 12 | 12 | 11 | -5 | 6 | · | ·
COc1ccc(C(=O)/C(=C\c2ccco2)N2C=CC=CC2=C(C#N)C#N)cc1 | 94* | -87* | 104* | 97* | 96* | 96* | · | · | Mdm2 MdmX conf=100*
CCCCn1nc(CC(=O)NCCN(CC)CC)c2ccccc2c1=O | 8 | 2 | -5 | -16 | -6 | 14 | · | ·
O=C(CCl)N(C1CCCC1)C1CCS(=O)(=O)C1 (stereo not drawn) | 1 | -6 | 42 | 2 | 31 | -2 | · | · | Mdm2 MdmX conf=102*
COc1ccc2ccccc2c1/C=N/NC(=O)c1ccc(C)nc1 | -10 | -3 | -3 | -8 | -1 | -11 | · | ·
CN(Cc1ccccc1)CC(O)COc1ccc(CNCCc2cccnc2)cc1 (stereo not drawn) | 18 | -10 | -1 | -16 | -21 | 8 | · | ·
Cn1nnnc1Sc1ncnc2scc(-c3ccc([N+](=O)[O-])cc3)c12 | 71* | -63* | 102* | 81 | 98* | 92* | 97* | 100* | Mdm2 MdmX conf=103*
O=C(O)COc1ccc2oc3ccccc3c2c1 | -3 | 5 | 14 | 12 | 15 | 53* | 68* | 30
CC1(C)Cc2c(c(N3CCOCC3)nc3sc4c(NCCN)ncnc4c23)CO1 | -11 | -4 | 100* | -29 | 70* | 45* | 2 | 44
O=C(Nc1ccccc1N1CCCCC1)C1CCN(C(=O)c2ccc(Cl)cc2)CC1 | 5 | 14 | 32 | 13 | 3 | 17 | · | ·
CCN(CC)Cc1c(O)ccc2c([N+](=O)[O-])c(C)n(-c3ccc(OC)cc3)c12 | 82* | -23 | 12 | 7 | 0 | 25 | · | · | Mdm2 MdmX conf=84*
O=C(C[C@H]1C[C@H](C(=O)N2CCCCC2)[C@@]2(CCc3ccccc3)c3[nH]c4ccc(Cl)cc4c3CCN2C1=O)NCCCn1ccnc1 | -1 | 6 | 33 | -15 | 24 | 76* | 12 | 98*
Cc1nn(-c2ccccc2)c(Cl)c1CN(C(=O)CCl)c1ccc(Cl)cc1 | 91* | -97* | 103* | 96* | 91* | 96* | 99* | 106*
Cc1cc(NC(=S)N(CCCN2CCN(C)CC2)Cc2ccco2)ccc1Cl | 1 | 0 | 6 | 20 | 7 | 10 | · | ·
CC(C)N1C(=O)/C(=C/c2nc3ccccc3c(=O)n2-c2ccccc2)c2ccccc21 | 3 | 1 | 32 | -1 | 22 | 64* | 59* | 102*
CCOC(=O)C1=C(C(F)(F)F)Nc2ncnn2C1c1ccc(OC)c(OC)c1OC (stereo not drawn) | 15 | -5 | 6 | -3 | -5 | 3 | · | ·
COc1ccccc1N1CCN(S(=O)(=O)c2c(C(=O)N3CCOCC3)c(C)n(C)c2C)CC1 | -1 | 3 | 16 | -19 | 2 | 11 | · | ·
CN1/C(=C/C(=O)c2nc(S(C)(=O)=O)ncc2Cl)C(C)(C)c2ccccc21 | 95* | -47 | 111* | 96* | 106* | 91* | · | · | Mdm2 MdmX conf=103*
CCN(CC(O)Cn1c2ccccc2c2ccccc21)S(=O)(=O)c1ccc(C)cc1 (stereo not drawn) | 4 | 5 | 34 | 5 | -1 | 31 | · | ·
Cc1nc([N+](=O)[O-])c(Br)n1Cc1ccc(Cl)c(Cl)c1 | 86* | -46 | 104* | 23 | 23 | 70* | 28 | 102*
C=CCn1c(SCC(=O)c2[nH]c(C)c(C(=O)OCC)c2C)nc2scc(-c3ccccc3)c2c1=O | 16 | -9 | -3 | 43 | 38 | 13 | · | ·
Nc1ccccc1/C=C/c1ccccc1N | 0 | 11 | -306 | -86 | -55 | -261 | · | ·
O=C(Nc1ccc2[nH]c(=O)[nH]c2c1)c1ccc([N+](=O)[O-])o1 | -2 | 8 | 9 | 16 | 49 | 16 | · | ·
CC1=C(C(=O)OCc2ccc3c(c2)OCO3)C(c2ccc(F)cc2)NC(=O)N1 (stereo not drawn) | 86* | -32 | 55* | 7 | 46 | 23 | · | · | Mdm2 MdmX conf=97*
SMILES | CF NFkB inh | KKLEB cytotox | Peg3 prom inh | Shn3 3UTR inh | MITF TRPM1 inh | HIF-2a block | HIF-2a conf | HIF-1a counter | others
CCOC(=O)c1ccc(N=c2sc(C(=O)OC)cc(=O)n2Cc2ccco2)cc1 | 23 | -18 | 100* | 36 | 18 | 82* | 65* | 106*
C=C1C(=O)C23CCC4C(C)(C(=O)OC)CCCC4(C)C2CCC1(O)C3 (stereo not drawn) | 101* | -102* | 101* | 96* | 117* | 91* | 99* | 103*
COc1cc(/C=C(/C(=O)c2cccs2)c2nc3ccccc3[nH]2)cc(OC)c1O | 35 | -7 | 100* | -15 | 53 | 79* | 57* | 102* | Mdm2 MdmX conf=103*
Cc1ccc(/C=N/Nc2nncc(-c3ccccc3)n2)o1 | -2 | 1 | -119 | -18 | -34 | -92 | · | ·
C[C@H]1CN([C@@H](C)CO)C(=O)CCCn2cc(nn2)CO[C@@H]1CN(C)C(=O)OCc1ccccc1 | -2 | -6 | 2 | 4 | · | 3 | · | ·
COc1ccc(NC(=O)/C(C#N)=C/c2ccc(Sc3nncn3C)c([N+](=O)[O-])c2)cc1 | 12 | 0 | 26 | -7 | 55 | 43* | 24 | 21
CC(C)Cc1nc2oc3c(Cl)ncnc3c2c2c1CCC2 | 35 | -16 | 106* | -14 | ? | 67* | 49* | 108* | Mdm2 MdmX conf=103*
CCc1nn(C(C)C(=O)NCc2ccc(Cl)cc2)c(=O)c2cc3occc3n12 (stereo not drawn) | -27 | 5 | 14 | -54 | -7 | 13 | · | ·
CC(C)NC(=O)C1(C)CCCCN1Cc1ccc(OCc2ccccc2)cc1 (stereo not drawn) | -3 | -2 | -42 | 51 | · | -41 | · | ·
CCOC(=O)CNC(=O)CSc1ncnc2c1cnn2-c1ccc(C)cc1 | -1 | 0 | 29 | 10 | -6 | 22 | · | ·
CCOC(=O)N=Nc1c(O)n(CC(=O)OC)c2ccccc12 | 1 | 4 | 5 | -15 | 0 | 7 | · | ·

Source: PubChem (several laboratories)
